MLLE-PAM2 inh = inhibitors of PABP1 MLLE–PAM2 peptide binding, primary screen, biochemical, fluorescence polarization, FITC-PAM2, GST-MLLE; inhibition, % at 20 µM; 0.36% of 360,000 active; AID 588489, 2011; in the data active = inhibition above about 35%, passing the limit was not always enough;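 note: plate controls were DMSO wells with GST-MLLE for no effect and wells lacking GST-MLLE protein for full effect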
PERK inhibitor = block of dimerizer-induced PERK translation repression, primary screen, PERK inhibitor project, CHO PERK-DD cells, SEAP luminescence, HTS; Eukaryotic translation initiation factor 2-alpha kinase 3 (Homo sapiens), Q9NZJ5; CHO PERK-DD fusion, SEAP luminescence translation reporter; inhibition, % at 5.6 µM; 0.17% of 220,000 active;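 active = inhibition above the mean inhibition of all tested compounds plus 3 SD, set separately per screening campaign, cut at about 2.9% in these data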;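 note: PERK kinase domain activated by AP20187 dimerizer at 100 nM; 0% = DMSO with dimerizer and 100% = rapamycin at 8.4 µM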
PABP FP inh = PABP poly(A) RNA binding inhibitors, primary screen, biochemical, fluorescence polarization, uHTS. AID 2014, 2009. 1% of 290,000 active. inhibition, % at 35 µM. Polyadenylate-binding protein 1 (Homo sapiens), P11940;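 note: calls also rest on retests at 20 µM and on dose response follow-up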
GRK2 inh = compounds blocking aptamer binding on GRK2 – biochemical, human GRK2, bead flow cytometry, HTS, primary screen; Beta-adrenergic receptor kinase 1 (Homo sapiens), P25098; FAM-aptamer displacement from GRK2; inhibition of aptamer binding, % at 10 µM; 0.59% of 330,000 active; AID 488847, 2010;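 active = inhibition of aptamer binding above 40%, roughly 3 SD of noise, on plates passing a quality check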;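 note: median bead fluorescence of bound FAM aptamer so fluorescent compounds give negative values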
eIF4H FP inh = human eIF4H binding inhibitors, primary screen, translation initiation inhibitor project, biochemical, uHTS, fluorescence polarization; Eukaryotic translation initiation factor 4H (Homo sapiens), Q15056; inhibition, % at 35 µM; eIF4H fluorescence polarization binding assay; 0.94% of 290,000 active;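 note: calls also rest on retests at 20 µM and on dose response follow-up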
An asterisk follows results filed as active; ? = inconclusive; . = not tested or not shown; + = active, no number. In the library only some 1.9% were active in any assay of this set; here they are far more common. Unless noted, the rule behind the calls is not given here.

SMILES	MLLE-PAM2 inh	PERK inhibitor	PABP FP inh	GRK2 inh	eIF4H FP inh
CCC1CN(C(=O)N2CCC(C(=O)Nc3ccccc3F)CC2)c2ccccc2O1 (stereo not given)	0	.	-6	0	-11
Cc1ccccc1-n1c(-c2ccncc2)n[nH]c1=S	-32	.	6	5	0
CCN(C[C@H]1N[C@@](C)(C(=O)OC)[C@H]2C(=O)N(C)C(=O)[C@@H]12)S(=O)(=O)c1ccc(F)cc1	4	.	.	0	.
COC(=O)c1ccc(NC(=O)CCS(=O)(=O)c2ccc(C)cc2)cc1	4	.	0	0	-5
O=c1oc2ccc3ccccc3c2cc1-c1nnc(-c2ccccc2)o1	0	1	9	0	11
COc1ccc(NC(=O)CCc2nnc3ccc(NCc4ccco4)nn23)cc1OC	-4	.	14	0	-5
O=C(COC(=O)CNS(=O)(=O)c1ccc(F)c(F)c1F)Nc1ccc(OC(F)F)cc1	2	1	1	1	5
COc1cccc(C(=O)O[C@@H]2[C@H](Cc3ccccc3)NS(=O)(=O)[C@H]3C[C@@H]4C=C[C@]23O4)c1	3	.	.	1	.
COc1cnc(SCC(=O)O)[nH]c1=O	22	1	82*	3	7
CCCCNC(=O)C1CCN(S(=O)(=O)N2CCCCCC2)CC1	1	0	-9	0	-2
COc1cc(/C=C2\SC(=O)N(c3ccc(Cl)cc3)C2=O)cc([N+](=O)[O-])c1O	-4	0	21	.	96*
CC(C)(C)N1CCC1CN (stereo not given)	9	4.5*	-8	.	6
CCOc1ccccc1NC(=O)CSc1nnc(CNC(=O)c2c(F)cccc2Cl)o1	7	.	-3	1	-2
O=C(CSc1nc2ccccc2s1)c1cc2ccccc2o1	-10	1	103*	1	60*
CN1N=C(C(C)(C)C)CC1=O	.	3.4*	-9	0	0
COc1ccc(OC)c(C2Nc3c(Cl)ccc(C(=O)O)c3C3C=CCC32)c1 (stereo not given)	19	-1	73	2	71*
O=C1c2nc3cc(-c4ccco4)[nH]n3c(=O)c2CN1C1CCCCC1	12	1	65*	11	50*
CCCOc1ccc(/C=c2\sc3nc(-c4ccco4)nn3c2=O)cc1OCC	24	0	4	0	52
CC(=O)c1ccc(NC(=O)C2=CC(c3cccs3)=NS(=O)(=O)N2C)cc1	-5	.	.	2	.
CCc1cc(C(=O)NCC2CCCO2)sc1C (stereo not given)	15	.	0	0	-12
O=C(/C=C/c1ccc(O)c(O)c1)c1ccc(S(=O)(=O)N2CCCCCC2)cc1	-7	0	-13	0	90*
CCOC(=O)C1=C[C@@H](C2CCCCC2)N(S(=O)(=O)c2ccc([N+](=O)[O-])cc2)[C@H]1c1ccccc1	-7	.	.	.	.
Cc1ccc(C(=O)N2CCN(c3ccc(NC(=O)COc4ccccc4C)cc3)CC2)cc1	3	1	15	0	4
CCOC(=O)c1c(N2C(=O)CC(Sc3ccccc3C(=O)O)C2=O)sc2c1CCCC2 (stereo not given)	49*	2	2	2	-13
CS(=O)(=O)Nc1ccc(C2=NN(S(=O)(=O)c3ccc(F)cc3)C(c3ccco3)C2)cc1 (stereo not given)	-30	1	106	2	+
SMILES	MLLE-PAM2 inh	PERK inhibitor	PABP FP inh	GRK2 inh	eIF4H FP inh
Cc1cc(C(=O)COC(=O)c2ccc(O)cc2)c(C)n1Cc1ccco1	-15	1	+	0	74*
CC1(C)Cc2c(c(-c3ccco3)[nH]c(=O)c2C#N)CS1	61*	1	118	5	122
Cc1ccc(O)c(C=Nc2cc(C)ccc2O)c1	4	1	118	4	68
O=C1NN(c2ccc(Cl)c(Cl)c2)C(=O)/C1=C/c1ccc(-c2ccccc2C(=O)O)o1	24	.	64*	8	40*
Cc1ccc(C(N)=S)c(C)c1	40*	1	.	1	.
Nc1nc2c(nc(SCc3ccccc3Br)n2C2OC(CO)C(O)C2O)c(=O)[nH]1 (stereo not given)	-8	2	11	4	5
Cc1ccc2c(CN3CCCCC3)cc(=O)oc2c1C	8	.	8	2	-1
CC1(OC(=O)CCc2ccccc2)C(=O)C=C2C=C3CCCN3C=C2C1=O (stereo not given)	3	.	55*	5	83*

Assay outcomes as filed in PubChem BioAssay.
